Results on 1 compound are retold here after PubChem BioAssay AID652098 (National Center for Advancing Translational Sciences (NCATS), 2013).

Calls of active or inactive are those of the source.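 The calls were made as follows: active = glucosylsphingosine level at or below 0.14 pmol/ug; inactive = the rest.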

The assay can be described thus: Extended Characterization of Activators of N370S glucocerebrosidase as a Potential Chaperone Treatment of Gaucher Disease: Glucosylsphingosine in Macrophages. Conditions: Gaucher patient macrophages, glucosylsphingosine LC-MS/MS; active compounds read low. The text has this: Glucocerebrosidase (GCase) catalyzes the hydrolysis of beta-glucocerebroside (GC) to glucose and ceramide in lysosomes. Mutations in the glucocerebrosidase gene result in Gaucher disease, an autosomal recessive lysosomal storage disorder. Many of the mutations encountered in patients with Gaucher disease are missense alterations that may cause misfolding, decreased stability and/or mistrafficking of this lysosomal protein. […] These inhibitors include iminosugar analogs and other inhibitors that were discovered as part of previous work. However, the enhancement of enzyme activity by the chaperone action of an enzyme inhibitor must be balanced against the direct inhibition of the enzyme. […] In this extended characterization of our probe, we have further characterized the activity of probes in relevant models of Gaucher disease. This assay attempts to quantitate glucosylsphingosine in patient-derived macrophages following compound incubation. NIH Chemical Genomics Center [NCGC] NIH Molecular Libraries Probe Production Centers Network [MLPCN] MLPCN Grant: MH086442 Assay Submitter (PI): Ellen Sidransky, NHGRI
Glucosylsphingosine was measured by liquid chromatography-tandem mass spectrometry as previously described by Tropak et al. Chembiochem 2008, 9, 2650-2662.
Regarding `C#Cc1ccc(NC(=O)c2cnn3c(C)cc(C)nc23)cc1`, the glucosylsphingosine level was 0.135 pmol/µg (active).
